Screening data: PubChem, Buhrlage Lab, Dana-Farber Cancer Institute and Novartis Institutes for BioMedical Research (Cambridge, Mass)
OTUD3 inh = inhibitors of human OTUD3 deubiquitinase. OTU domain-containing protein 3 (Homo sapiens), Q5T2D3. purified OTUD3, Ub-rhodamine fluorescence, 2 h. inhibition, % at 25 µM. 47,000 compounds, 0.7% hits
USP17 block = inhibitors of human USP17 deubiquitinase; purified USP17, Ub-rhodamine cleavage fluorescence, 3 h; inhibition, % at 50 µM; 47,000 compounds, 6.5% hits; AID 1645855, 2021
Target sequence (A8MUK1 whole entry, looked up): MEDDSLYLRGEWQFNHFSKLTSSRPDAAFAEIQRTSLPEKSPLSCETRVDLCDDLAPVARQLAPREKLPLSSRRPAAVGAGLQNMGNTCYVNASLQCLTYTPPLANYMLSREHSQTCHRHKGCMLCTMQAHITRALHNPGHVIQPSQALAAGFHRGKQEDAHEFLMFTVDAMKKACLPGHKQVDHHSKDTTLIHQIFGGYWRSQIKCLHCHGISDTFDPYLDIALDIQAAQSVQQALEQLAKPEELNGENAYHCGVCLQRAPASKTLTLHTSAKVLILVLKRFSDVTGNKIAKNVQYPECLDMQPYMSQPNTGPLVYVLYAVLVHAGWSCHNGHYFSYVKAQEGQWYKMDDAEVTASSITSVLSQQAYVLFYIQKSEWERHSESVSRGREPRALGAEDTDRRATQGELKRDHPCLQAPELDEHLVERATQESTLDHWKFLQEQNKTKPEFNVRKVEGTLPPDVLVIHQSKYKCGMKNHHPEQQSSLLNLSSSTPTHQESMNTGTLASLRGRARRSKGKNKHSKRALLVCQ
USP30 block = inhibitors of human USP30 deubiquitinase | Ubiquitin carboxyl-terminal hydrolase 30 (Homo sapiens), Q70CQ3 | 47,000 compounds, 5.3% hits | inhibition, % at 25 µM | purified USP30, Ub-rhodamine cleavage fluorescence
USP28 inh = inhibitors of human USP28 deubiquitinase; 47,000 compounds, 3% hits; Ubiquitin carboxyl-terminal hydrolase 28 (Homo sapiens), Q96RU2; AID 1645857, 2021; inhibition, % at 25 µM; purified USP28, Ub-rhodamine cleavage fluorescence, 30 min
* marks the source's active call; other numbers are inactive results; x = not tested or not shown. Only some compounds are listed: those with a hit (about 11% of all), similar ones and a draw of the others. Rule as the data show it: active = inhibition above about 30%; inactive = the rest.

SMILES | OTUD3 inh | USP17 block | USP30 block | USP28 inh
O=S(=O)(C1CC1)N1CCOC2(CCCN(c3ncc(F)cn3)C2)C1 (stereo not drawn) | 12.9 | 16.2 | 35.3* | 14.6
O=C(Nc1ccc(F)cc1)c1cc2ccccc2[nH]c1=O | 0.4 | 20.8 | x | x
Cc1ccc(C)c(Cn2nnc3c(=O)[nH]c(C4CCN(S(=O)(=O)c5ccc(S(=O)(=O)NC6CCCC6)cc5)CC4)nc32)c1 | -4.4 | -7.8 | -0.7 | 20.9
Cc1cccc(N2CC(C(=O)N3CCN(c4ccc(F)cc4)CC3)CC2=O)c1 (stereo not drawn) | 10.2 | 11.7 | 0.6 | 6.6
COc1cccc(CNC(=O)C2CCCN(c3nc4c(C)cc(C)cc4s3)C2)c1 (stereo not drawn) | 14.2 | 16.3 | 27.8 | 11.2
O=C(CCCC(=O)c1ccccc1)Nc1ccc(F)cc1 | -4.0 | 55.7* | -0.4 | 13.5
CC(C)c1ccc(CNc2nc3ccncc3n(Cc3ccccc3)c2=O)cc1 | 1.0 | 9.9 | x | x
O=C(/C=C/c1ccccc1)Nc1c2c(nc3c1CCC3)CCCC2 | 8.6 | 20.9 | 39.7* | 10.6
O=C(Cn1cc(S(=O)(=O)N2CCOCC2)ccc1=O)Nc1ccc(Cl)cc1 | -3.0 | -2.2 | 3.6 | -4.2
CCCCNc1ncnc2c1c(C)c(C)n2Cc1cccnc1 | 7.8 | 5.1 | 28.7 | 27.2
CCNc1nc(SCc2ccc(C)cc2)nc2c1CCCC2 | 10.6 | 17.6 | 38.8* | 27.0
O=C(Cc1ccccc1)c1ccc(Br)s1 | 14.9 | 25.0 | 8.7 | 34.5*
CCN1CCN(C2=NCCN2S(=O)(=O)c2cc(F)ccc2C)CC1 | -0.6 | -0.3 | 0.5 | 1.9
COc1cc2c(=O)n(CC3CCCO3)c(=O)n(CC(=O)c3ccc4c(c3)OCO4)c2cc1OC (stereo not drawn) | -1.9 | 10.2 | -5.4 | 3.2
O=C(Cn1cnc2ccccc2c1=O)c1c[nH]c2ccccc12 | 0.0 | 47.1* | 43.7* | 31.9*
O=C(Nc1ccc2c(c1)OCCO2)c1ccc(N2CCCCC2)nn1 | 5.4 | 17.5 | 2.1 | 59.1*
CCOC(=O)c1noc2ncnc(Nc3ccc(N4CCC(C)CC4)cc3)c12 | 2.9 | 2.5 | -1.7 | -3.2
N#Cc1ccccc1Cn1c(=O)n(Cc2ccc(C(=O)NC3CCCC3)cc2)c(=O)c2ccccc21 | 17.4 | 16.1 | 33.3* | 17.4
COc1cccc(/C=C/C(=O)Nc2ccc(N3CCOCC3)cc2)c1OC | 6.5 | 30.4* | 12.7 | 59.6*
FC(F)(F)c1cccc(Nc2nnc(-c3cccnc3)s2)c1 | 2.1 | 50.2* | 21.7 | -2.4
O=C(Cn1c(=O)n(Cc2ccc(F)cc2)c(=O)c2ncccc21)Nc1ccccc1 | 5.3 | 24.4 | 64.9* | 16.2
COc1ccc(-c2c(NC(=O)C3COc4ccccc4O3)n[nH]c2C)cc1OC (stereo not drawn) | 7.6 | 0.0 | 10.9 | 32.0*
O=C(Nc1cccc(Cl)c1)c1cc(-c2cccnc2)n[nH]1 | 1.2 | 83.4* | 47.1* | 55.0*
Cc1ccccc1Cn1c(=O)n(Cc2ccc(C(=O)NC3CCN(Cc4ccccc4)CC3)cc2)c(=O)c2ccccc21 | 9.3 | 16.5 | 28.8 | 17.2
NC(=O)c1ccc(NC(=O)c2cnn(Cc3ccccc3)c2)cc1 | 6.8 | 37.8* | 15.4 | 8.4
SMILES | OTUD3 inh | USP17 block | USP30 block | USP28 inh
Cc1ccc(Cl)cc1-n1ncc2c1ncn1nc(C3CCCCC3)nc21 | 8.1 | 34.2* | 24.3 | 15.1
COc1ccccc1NC(=O)C1=C(C)Nc2nnnn2C1c1cccnc1 (stereo not drawn) | 6.6 | 5.9 | 20.0 | 12.0
Cc1ccc(S(=O)(=O)N2CC(C(=O)NC3CCCCC3)C3(CCOCC3)C2)cc1 (stereo not drawn) | 18.1 | 15.8 | 31.1* | 15.8
COc1ccc(NC(=O)Cn2cnc(NC(=O)c3ccccc3)n2)cc1 | 0.3 | 45.8* | -0.7 | 9.5
COc1ccc(N(C(=O)CCCC(=O)Nc2ccccn2)C(C(=O)NC2CCCCC2)c2ccc(Cl)cc2)cc1 (stereo not drawn) | 12.9 | 32.9* | 37.4* | 13.0
CCn1c(Cn2cccn2)nc2cc(NC(=O)c3ccccc3C)ccc21 | 1.3 | -2.6 | -14.6 | 46.1*
Cc1ccc(S(=O)(=O)N2CCCCC2)cc1NC(=O)CN1C(=O)CN(C)C1=O | -4.0 | -3.2 | -13.2 | -12.3
CCn1c(=O)c(NCc2ccc(Cl)cc2)nc2ccncc21 | -2.9 | 47.8* | 34.3* | 8.7
CS(=O)(=O)c1cccc(N2CCN(Cc3ccc(F)cc3F)C2=O)c1 | -4.8 | -27.1 | 8.7 | 33.1*
COc1cc(Cl)cc2c1OCC(=O)N(c1ccc(C(N)=O)cc1)C2 | 8.4 | -1.0 | -4.2 | 2.3
